# LDHA inh: inhibitors of human lactate dehydrogenase A | P00338 | purified LDHA, NADH/diaphorase-resazurin fluorescence; hits give low values | activity change, % (values are at about 110 or 230 µM) | 480,000 compounds, 0.15% hits | AID 1347041; in the data active means activity change below about -30%; inconclusive means mostly about -25% to -30%;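 further: plate controls were DMSO wells for no effect and wells without enzyme for full effect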
#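 Remaining NADH was detected by diaphorase (0.133 mg/mL) converting 37 µM resazurin to fluorescent resorufin, read at 0 and 20 minutes. The preceding 5-minute room-temperature reaction used 2 nM LDHA, 0.2 mM sodium pyruvate and 0.06 mM NADH at pH 7.4.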
# KCNH2 3.1 inh: blocks the human KCNH2 3.1 channel isoform | activity change, % (tested at about 1.8 µM) | U2OS KCNH2 3.1, thallium flux FluxOr; hits give low values | 340,000 compounds, 0.95% hits;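 active means maximum activity change below -70%; inconclusive means maximum activity change from -70% to -50%; inactive means maximum activity change above -50%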;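 further: thallium influx rate constant from kinetic fluorescence after stimulation buffer; on the % scale 0 is the no-effect control and ±100 the full control effect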
#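 Normalized rate constant (relative to positive and negative DMSO controls) derived from a 2 min kinetic fluorescence read after stimulation; U2OS cells expressing the 3.1 isoform via virus at 1.77 x 10^8 /mL.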
# Chronic BCR inh: inhibitors of chronic active B-cell receptor signaling; 340,000 compounds, 0.05% hits; Potency, µM (highest dose often 46.1 µM), for inactives: top-dose activity change, negative = inhibition, usual class: inhibitors; ABC-DLBCL IkBa-CBG/CBR reporter, luminescence ratio, 4 h; active means well fitted inhibition curve with a large enough effect in the signal ratio, with a control signal flat, not every such curve was filed as active; inconclusive means small, poorly fitted or top-dose-only effect, or effect the other way, or a change in a side signal; the % refers to the signal ratio;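 further: potency means the concentration at half of the fitted maximal effect; plate controls were basal doxycycline-induced cells for no effect and cells given 10 µM MG132 for full effect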
#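 TMD8 ABC-DLBCL cells carrying doxycycline-inducible green luciferase fused to IkappaBalpha plus unfused red luciferase were exposed to compounds (up to 46 uM) for 4 hrs at 37C. Activity came from the overlap-corrected green/red luminescence ratio.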
# KCNH2 WT inh: inhibitors of human wildtype KCNH2 potassium channel. AID 720551. 340,000 compounds, 0.37% hits. U2OS, BacMam KCNH2, thallium flux FluxOr; hits give low values. activity change, % at 1.84 µM;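 active means maximum activity change below -70%; inconclusive means maximum activity change between -70% and -50%; inactive means maximum activity change above -50%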; further: on the % scale 0 is the no-effect control and ±100 the full control effect
#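 U2OS cells were transduced with wild-type KCNH2 virus (2.03 x 10^8 / mL) for 4 h at room temperature, then cultured overnight at 37 C. Thallium flux was read with FluxOr dye. Rate constants were normalized to DMSO controls.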
# ClpP mod: qHTS Assay for Activators of ClpP; ATP-dependent Clp protease proteolytic subunit (Bacillus subtilis (strain 168)), P80244; purified B. subtilis ClpP, FRET peptide cleavage, 20 min; Potency, µM (doses to about 57.5 µM), without a hit: at the highest dose activity change, negative = active; 340,000 compounds, 1.9% hits; active means well fitted falling curve with a large enough effect; inconclusive means small, poorly fitted or top-dose-only effect; inactive means no such curve, though single readings can be large or run the other way; further: potency means the concentration at half of the fitted maximal effect; the source files actives as falling curves though it sought activators and does not explain the sign; nearly all actives have a fitted effect of over 65% in size
# Target sequence (P80244 whole entry, looked up): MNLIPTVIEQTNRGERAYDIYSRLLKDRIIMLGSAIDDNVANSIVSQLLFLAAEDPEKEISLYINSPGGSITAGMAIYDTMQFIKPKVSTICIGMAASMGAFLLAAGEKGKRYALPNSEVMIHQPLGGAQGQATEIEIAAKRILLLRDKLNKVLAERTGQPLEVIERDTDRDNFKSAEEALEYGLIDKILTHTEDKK
#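 ClpP 10 microg/mL final, pH 8 Tris/KCl buffer with BSA, glycerol, Tween-20; compound pinned in; FRET-FV substrate; RT 20 min; Ex320/Em430; ΔFRET vs ADEP 5.8 microM, DMSO, no enzyme.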
# ALOX12 inh: inhibitors of human 12S-lipoxygenase ALOX12 | P18054 | purified 12hLO, xylenol orange hydroperoxide absorbance | Potency, µM (top dose mostly 108 µM), without a hit: at the top dose activity change, negative = inhibition, hits mostly inhibitors | 580,000 compounds, 1.1% hits; active means well fitted inhibition curve with a large enough effect; inconclusive means small, poorly fitted or top-dose-only effect, or another doubt; inactive means no such curve, though single readings can be large or run the other way; further: potency means the concentration at half of the fitted maximal effect; on the % scale 0 is the no-effect control and ±100 the full control effect
#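 Hydroperoxide product was detected by ferrous iron/xylenol orange as the 573 to 405 nm absorbance ratio. Arachidonic acid at 40 uM (final) was turned over for 30 min at room temperature by 150 nM human 12hLO, pH 7.0 Hepes buffer, after 15 min compound preincubation.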
# The depositor's hits bear a star; ? = inconclusive; nt = not tested or not shown; ! = a repeat was not active; [ ] = remark or other dose. The list is not random: actives were taken first. Their share in the collection is about 3%.
SMILES,LDHA inh,KCNH2 3.1 inh,Chronic BCR inh,KCNH2 WT inh,ClpP mod,ALOX12 inh
O=C(CCS(=O)(=O)c1ccc2c(c1)CCN2C(=O)C1CC1)NC1CCCCCC1,-1,nt,nt,nt,nt,2%
CCOc1ccc(C(=S)NC2CCCCC2)cc1OC,-12,13,?,-5,-2%,22µM*
COc1ccc2[nH]c(=O)c(CN(CCN(C)C)C(=O)NCc3ccccc3)cc2c1,2,-2,4%,4,25µM*,nt
COc1ccc2oc(C(=O)NCC(c3ccco3)N(C)C)c(C)c2c1 (centres undefined),0,0,?,3,28µM*,-12%
CN1CCCN(C(=O)c2ccc(Cl)cc2)c2ccccc21,nt,nt,nt,nt,nt,32µM*
C#CCNC(=O)C1CN(c2ccccc2)C(=O)N1 (centres undefined),nt,nt,nt,nt,nt,-6%[176 µM]
CCNC(=S)Nc1ccc(OCc2nc3ccccc3s2)cc1,0,1,-17%,-4,0%,45µM*
O=C(Cc1n[nH]c(=O)c2ccccc12)NCc1ccccc1CN1CCCC1,5,nt,nt,nt,nt,32%
CC1=NC(=O)C(N=Nc2cccc(C(=O)O)c2)N1c1ccccc1 (centres undefined),?,-1,?,8,-4%,7.1µM*
Cn1c2ccccc2c2cc(C(=O)NNC(=O)CCl)sc21,2,4,?,7,nt,14%
Cc1ccc(-c2ccc3cc(C)ccc3n2)cc1,1,nt,nt,nt,nt,3%
CCOc1cc2[nH]c(=O)n(CCCCCC(=O)NCc3ccco3)c(=O)c2cc1OCC,-15,-17,5%,3,22µM*,5%
O=[N+]([O-])c1cccc(-c2ccc(CN3CCN(c4ccccc4)CC3)o2)c1,-2,-10,0%,0,0%,7.1µM*
Cc1ccc2nc(COc3ccccc3C(=O)O)cn2c1,12,nt,nt,nt,nt,?
CCN1CC(c2nc3ccccc3n2Cc2cccc3ccccc23)CC1=O (centres undefined),-4,nt,nt,nt,nt,44%
O=C1NC(=NC2CCCCC2)C2(CCN(Cc3ccc(F)cc3)C2)N1c1cccnc1 (centres undefined),nt,nt,nt,nt,nt,-1%[6.33 µM]
Cc1ccc(C(=O)OCC(=O)Nc2ccc(N3CCOCC3)cc2)cc1,-2,29,-7%,-2,32µM*,-9%
CCc1nc(N2CCN(C(=O)CN3CCOCC3)CC2)c(C#N)c2c1COC(C)(C)C2,0,nt,nt,nt,nt,-5%
COc1ccc(-c2[nH]c(-c3cccc(OC)c3)nc2SCC(=O)NCc2ccco2)cc1,0,-105*,?,-11,5%,-12%
CC(C)C(=O)N1CCN(Cc2coc(-c3ccc(Cl)cc3)n2)CC1,-19,nt,nt,nt,nt,-10%
S=C(Nc1ccc(Oc2ccccc2)cc1)NC1CCCCCC1,-3,-16,?,8,2%,28µM*
CCOc1ccc(N(CC(=O)NCCSc2ccccn2)S(=O)(=O)c2ccc(Cl)cc2)cc1,2,-1,1%,6,nt,12%
Cc1cc(C)c(NC(=O)c2ccc3c(c2)CCC3)c(Cl)c1,7,nt,nt,nt,nt,?
COc1ccc(N2C(=O)CS/C2=N\C(=S)Nc2ccccc2)cc1,-12,17,10µM*,-10,-1%,137%
O=C(Cn1ncc2ccccc2c1=O)NC1CCCC1,11,nt,nt,nt,nt,-8%
SMILES,LDHA inh,KCNH2 3.1 inh,Chronic BCR inh,KCNH2 WT inh,ClpP mod,ALOX12 inh
Fc1cccc2sc(Nc3nnc(-c4ccccc4)o3)nc12,2,-13,?,-149*,1%,-20%
COc1ccc(S(=O)(=O)Nc2ccc(CCc3nc4ccc(C)cc4[nH]3)cc2)cc1,-6,nt,nt,nt,nt,?
CC(C)COc1ccc(-c2nn(-c3ccccc3)cc2/C=C2/SC(=S)N(CC(=O)O)C2=O)cc1,-2,-3,4%,-10,2%,45µM*
COc1ccc(-c2csc(CCn3nc(C)c4c(C(F)(F)F)cc(=O)[nH]c43)n2)cc1,2,nt,nt,nt,nt,18µM*
S=c1[nH]c2ccccc2s1,2,nt,nt,nt,nt,28µM*!
c1ccc(COc2ncnc3c2ncn3CCCNCC(c2ccccc2)c2ccccc2)cc1,-9,-72*,nt,-18,0%,?
Cc1cc(N2C(=O)C(O)=C(C(=O)c3ccco3)C2c2cccc(O)c2)no1 (centres undefined),-11,9,0%,-3,0%,?
CCN(CC)c1nc2c(S(=O)(=O)c3ccc(C(C)C)cc3)nnn2c2ccsc12,-7,nt,nt,nt,nt,24%
O=C(COC(=O)CCc1c[nH]c2ccccc12)NCC(F)(F)F,4,nt,nt,nt,nt,-6%
COc1ccc(-n2c(C)cc(/C=C3\C(=O)NN(c4ccccc4)C3=O)c2C)cc1,-9,1,9%,4,-2%,1%
c1ccc(OCCOCCSc2ncccn2)cc1,-7,-2,?,-8,20µM*,349%
CCOC(=O)c1c(C)c(CCC(=O)NCCN2CCCC2)c(C)n1C,-3,nt,nt,nt,nt,22%
COCCN1Cc2cccc(C(=O)Nc3ccc(-c4nc5ccccc5[nH]4)cc3)c2C1=O,-9,-2,?,3,?,1%
CCOc1cccc(C(=O)NC(=S)Nc2cccc(NC(=O)c3ccccc3Cl)c2)c1,0,-2,?,-4,1%,11µM*
N#Cc1c(NC(=O)c2ccnn2C(F)F)sc2c1CCCCC2,1,nt,nt,nt,nt,?
CC(C)(C)c1ccc(Cc2n[nH]c(=S)[nH]c2=O)cc1,1,13,2%,4,nt,16µM*
COc1cccc2c(=O)c(C/C=C(/C)Cl)c(C)[nH]c12,-5,1,19%,3,16µM*,-17%
O=C(c1cc(Sc2ccc(Cl)cc2)nc2ccccc12)N1CCN(c2ccccn2)CC1,-15,-78*,-1%,8,-5%,4%
Nc1ccc2oc(-c3ccc4ccccc4c3)nc2c1,6,nt,nt,nt,nt,3%

# High-throughput results: PubChem BioAssay, National Center for Advancing Translational Sciences (NCATS)
